The values that follow come from PubChem BioAssay (EPA / NIEHS).

Records with an inconclusive call do not appear. Active and inactive are the calls of the source. Rule for the calls: active = hit-call score of the fitted dose curve at least 0.9, where 1 is the maximum; inconclusive = response in the unintended direction; inactive = score below 0.9.

The assay can be described thus: TOX21_p53_BLA_p5_viability: Viability Assessment in the Tox21 HCT-116 p53 Agonism Beta-lactamase Assay, Phase 5 (AID 2283600). The text has this: TOX21_p53_BLA_p5 is a cell-based, single-readout assay that uses HCT116, a human intestinal cell line, […] in a 1536-well plate.TOX21_p53_BLA_p5_viability is an assay readout measuring cellular ATP content and detected with CellTiter-Glo Luciferase-coupled ATP quantitation.TOX21_p53_BLA_p5_viability used a type of viability reporter where loss-of-signal activity can be used to understand changes in the cell viability. Furthermore, this assay endpoint can be referred to as a secondary readout, because this assay has produced multiple assay endpoints where this one serves a viability function. To generalize the intended target to other relatable targets, this assay endpoint is annotated to the cell cycle intended target family, where the subfamily is cytotoxicity.
Thawing Method: Place 14 mL of pre-warmed thaw medium into a 15 mL of conical tub. Remove the vial of cells to be thawed from liquid nitrogen and thaw rapidly by placing at 37C in a water bath with gentle agitation for 1-2 minutes. Decontaminate the vial by wiping with 70% ethanol before opening in a biological safety cabinet. Transfer the vial contents drop-wise into 14 mL of thaw medium in a sterile 15-mL conical tub. Centrifuge cells at 900 rpm for 4 minutes and resuspend in thaw medium. Transfer contents to the T75 tissue culture flask containing Thaw Medium and place flask in a humidified 37C/5% CO2 incubator. Switch to growth medium at first passage.Propagation Method: Aspirate medium, rinse once in DPBS, add 0.25% Trypsin/EDTA and swirl to coat the cell evenly. Add an equal volume of Growth Medium to inactivate Trypsin after 2-3 minutes incubation at 37C. Centrifuge cells at 900 rpm for 4 minutes and resuspend in growth medium. Cell should be passage or fed at least twice a week.Assay Protocol: Harvest cells from culture in growth medium and resuspend in assay medium. 2.2 Dispense 4000 cells/5 uL/well into 1536-well black/clear bottom plates using a Multidrop dispenser. After the cells were incubated at 37C for 5 hours, 23 nL of compounds dissolved in DMSO were transferred to the assay plate by a PinTool resulting in a 217-fold dilution. Incubate the plates for 16 hours at 37C, 5% CO2. Add 1 uL of 6X LiveBLAzer FRET B/G (CCF4-AM) Substrate Mixture to each well using a BioRAPTR dispenser and incubate the plates at room temperature for 2 hours. Measure fluorescence intensity at 460 and 530 nm emission and 405 nm excitation by an Envision detector. Data is expressed as the ratio of 460nm/530nm emissions. Add 4 uL of Cell-titer Glo to each well using BioRAPTR and incubate the plates at room temperature for […]. For cell viability readout that measures cytotoxicity, 4 ul/well of CellTiter-Glo reagent was added into the assay plates using a Flying Reagent Dispenser. After 30 min incubation at room temperature, the luminescence intensity in the plates was measured using a ViewLux plate reader.
On to `Cc1nc(-c2ccc(Cl)cc2)oc1COC(C)(C)C(=O)O`, for which the compound was classed as inactive.

Regarding `C=CC(=O)[O-].C=CC(=O)[O-].[Zn+2]`, the call was inactive.

With `CCCN(CC)C(CC)C(=O)Nc1c(C)cccc1C` (stereo not given), the compound was classed as inactive.

Take `O=CC1CC=CCC1` (stereo not given): the result was inactive.

Regarding `Cc1ccccc1N=Nc1ccc(N=Nc2c(O)ccc3ccccc23)c(C)c1`, the compound was classed as inactive.

Regarding `CNC[C@@H]1CC[C@@H](N)[C@@H](O[C@H]2[C@H](O)[C@@H](O[C@H]3OC[C@](C)(O)[C@H](NC)[C@H]3O)[C@H](N)C[C@@H]2N)O1`, the call was inactive.

For `COC(=O)C(C)(C)C`, the compound was classed as inactive.

On to `NS(=O)(=O)c1cc(-c2nn[nH]n2)c(NCc2cccs2)cc1Cl`, for which the compound was classed as inactive.

Turning to `C1=CCC2CC=CC2C1` (stereo not given), the call was inactive.

On to `O=C(CCNNC(=O)c1ccncc1)NCc1ccccc1`, for which the result was inactive.

Consider `CC(C)OC(=O)C(C(=O)OC(C)C)=C1SC=CS1`, for which the outcome was inactive.

Regarding `CNCCC(Oc1ccccc1OC)c1ccccc1` (stereo not given), the compound was classed as inactive.

Turning to `C=CCC=CC`, the compound was classed as inactive.

As to `CCN(CC)CCOC(=O)C(c1ccccc1)C1CCCCC1` (stereo not given), the compound was called inactive.

With `C[n+]1ccn(Cc2ccccc2)c1`, the call was inactive.

For `S=C(SSSSSSC(=S)N1CCCCC1)N1CCCCC1`, the compound was called inactive.

For `CNC(=O)[C@H](Cc1c[nH]c2ccccc12)NC(=O)[C@@H](CC(=O)NO)CC(C)C`, the outcome was inactive.

Consider `CCCCOC(=O)C(=O)OCCCC`, for which the result was inactive.

In the case of `CC(=O)NC[C@H]1CN(c2ccc(N3CCOCC3)c(F)c2)C(=O)O1`, the outcome was inactive.

In the case of `Oc1ccc(CCNCCCCCCNCCc2ccccc2)cc1O`, the outcome was inactive.

As to `CC(C)=CC(C)(C)C`, the outcome was inactive.

Take `CCCCNC(=O)NCCCC`: the outcome was inactive.

Take `CCCC(C)C`: the compound was classed as inactive.

Regarding `Nc1nc(-c2ccc([N+](=O)[O-])cc2)cs1`, the result was inactive.

As for `CCCCOc1ccc(OCCCN2CCOCC2)cc1`, the compound was classed as inactive.

As for `CCOC(=O)/C=C/C(=O)OCC`, the compound was classed as inactive.

As for `C1CSCCS1`, the compound was classed as inactive.

For the compound `CCCC(=O)C(=O)O`, the outcome was inactive.

As to `C=C(C)C(=O)OCCCCCCCC(C)C`, the compound was classed as inactive.

With `CCOC(=O)Nc1ccc2c(c1)N(C(=O)CCN1CCOCC1)c1ccccc1S2`, the call was inactive.

Turning to `C=CCCCC`, the outcome was inactive.

As to `O=C(Oc1ccccc1C(=O)O)c1ccccc1O`, the result was inactive.

With `Cc1ncc(COP(=O)(O)O)c(CN)c1O`, the compound was classed as inactive.

Consider `O=Cc1ccc(C(=O)O)cc1`, for which the result was inactive.

On to `CC1=C(C(=O)O)N2C(=O)[C@@H](NC(=O)[C@H](N)c3ccccc3)[C@H]2SC1`, for which the outcome was inactive.

Take `CC1(C)OC[C@@H](COC(=O)CCc2ccc(OC[C@@H](O)CNCCNC(=O)N3CCOCC3)cc2)O1`: the call was inactive.

With `CCCCOCCOC(=O)CCCCCCCCC(=O)OCCOCCCC`, the outcome was inactive.

For `O=C(O)[C@H]1CN(C/C=C/P(=O)(O)O)CCN1`, the call was inactive.

As to `FC(F)(F)c1cccc(Cl)c1`, the result was inactive.

On to `c1ccc(SCCSc2ccccc2)cc1`, for which the outcome was inactive.
